Six1-Eya2 blk: inhibitors of human Six1/Eya2 interaction. activity change, % (test concentration not listed). AlphaScreen GST-Six1/His-Eya2 binding, biochemical; hits give low values. Q15475+O00167. AID 651725. 360,000 tested, 0.56% active; in the data active = activity change below about -65%; inconclusive = mostly about -30% to -63%
Target sequence (O00167 whole entry, looked up): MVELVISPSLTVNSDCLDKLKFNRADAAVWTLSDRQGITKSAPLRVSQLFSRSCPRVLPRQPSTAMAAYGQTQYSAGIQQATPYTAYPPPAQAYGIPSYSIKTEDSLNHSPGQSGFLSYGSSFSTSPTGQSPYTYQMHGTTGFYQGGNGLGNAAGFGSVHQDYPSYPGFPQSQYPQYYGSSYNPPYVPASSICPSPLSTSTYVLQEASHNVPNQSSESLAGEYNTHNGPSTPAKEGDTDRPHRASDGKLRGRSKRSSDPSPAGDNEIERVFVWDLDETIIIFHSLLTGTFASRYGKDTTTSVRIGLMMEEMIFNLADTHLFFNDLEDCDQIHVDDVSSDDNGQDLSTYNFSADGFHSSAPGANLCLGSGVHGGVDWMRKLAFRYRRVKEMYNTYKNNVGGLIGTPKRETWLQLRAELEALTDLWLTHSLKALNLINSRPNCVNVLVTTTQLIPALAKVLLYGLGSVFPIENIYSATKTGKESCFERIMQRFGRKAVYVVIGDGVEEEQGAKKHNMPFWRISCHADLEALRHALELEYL
Target sequence (Q15475 whole entry, looked up): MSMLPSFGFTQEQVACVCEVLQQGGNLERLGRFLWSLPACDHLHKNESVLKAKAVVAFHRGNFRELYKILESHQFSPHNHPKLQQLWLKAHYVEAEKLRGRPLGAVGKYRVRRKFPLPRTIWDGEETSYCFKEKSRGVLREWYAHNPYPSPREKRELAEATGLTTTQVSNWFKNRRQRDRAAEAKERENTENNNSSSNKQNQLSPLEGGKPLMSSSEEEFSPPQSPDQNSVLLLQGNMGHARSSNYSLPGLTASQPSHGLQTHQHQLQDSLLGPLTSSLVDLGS
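GST-Six1 + His-Eya2 (5X stock: 250/500 nM); Tris pH 8.0, 300 mM NaCl, 0.05% BSA, 0.02% Tween 20; GSH donor/Ni acceptor beads; 1 h 37 °C dark; AlphaScreen readout.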
TGFb SMAD3 inh: inhibitors of TGF-b signaling; HepG2 CAGA-GFP TGF-b/SMAD3 reporter, GFP fluorescence, 18 h; TGF-beta stimulated, 500 pg/mL final; Potency, µM (highest dose often 46.1 µM), actives largely listed as inhibitors; 410,000 tested, 1.2% active; also: nearly all actives have a fitted effect of over 65% in size
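Read-out: total well GFP (ex488/em500-530) summed from mean per-cell fluorescence. Cells: HEPG2 CAGA-GFP, 1% FBS DMEM, 18 h at 37 degrees C with 500 pg/mL final TGF-beta. Unstimulated wells served as the full-inhibition control; stimulated DMSO wells = 0%.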
CtBP-E1A blk: CtBP/E1A binding inhibition | activity change, % (no concentration beside the values) | 340,000 tested, 0.49% active | AlphaScreen GST-E1A/His-CtBP binding, 1536-well; hits give low values; in the data active = activity change below about -65%; inconclusive = mostly about -30% to -63%
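Steps: dispense buffer (Tris pH 8.0, NaCl 300 mM, TCEP 1 mM, BSA, Tween 20); add 5X protein mix (GST-E1A, His-CtBP, 125 nM each); pin 23 nL compound; 2 h at 37 °C, dark; add 5X beads (50 ug/mL); 1 h; read.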
HepG2 tox-1: counter-screen for TGF-b inhibitors: cytotoxicity in HepG2 cells. HepG2 CAGA-GFP viability, ATP luminescence, 18 h. Potency, µM (titrated, usually from 46.1 µM), most hits filed as cytotoxic. 410,000 tested, 0.76% active. AID 588856
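HepG2 CAGA-GFP cells (1000/well, DMEM with 1% FBS) received compound, then TGF-beta at 500 pg/mL final, and were incubated 18 hours at 37 degrees C. Viability was read by CellTiter-Glo luminescence. Media-only wells were set as complete cell-killing and DMSO as no toxicity.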
ATXN viability: cell viability loss in ATXN counter-screen; S2 cells (HEK-293 line with an ATXN2-luciferase reporter) viability, CellTiter-Fluor protease fluorescence, 24 h; Potency, µM (doses to about 56.7 µM), actives largely listed as cytotoxic; 400,000 tested, 0.49% active; also: nearly all actives have a fitted effect of over 40% in size
ATXN2 expr inh: reduces ATXN2 reporter expression in HEK-293 cells; AID 1745845; 360,000 tested, 0.72% active; Potency, µM (titrated, usually from 57 µM), usual class: inhibitors; HEK-293 ATXN2-luciferase reporter, luminescence, 24 h; also: nearly all actives have a fitted effect of over 55% in size
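qHTS (up to 57 uM final) was run with 24 h compound exposure of reporter cells at 37 °C. Each well was multiplexed: SteadyGlo luminescence measured ATXN2-luciferase expression after a fluorogenic Gly-Phe-AFC viability readout (25 uM final).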
TGFb CAGA inh: TGF-b pathway inhibition, cherry-pick retest. AID 720534. Potency, µM (doses to about 46.1 µM), usual class: inhibitors. shares compounds with TGFb SMAD3 inh. HepG2 CAGA-GFP TGF-b reporter, GFP fluorescence, 18 h; cells stimulated with TGF-beta, 500 pg/mL. 1,600 tested, 63% active; also: nearly all actives have a fitted effect of over 65% in size
HepG2 tox-2: toxic to HepG2 cells in TGF-b counterscreen. shares compounds with TGFb SMAD3 inh. HepG2 CAGA-GFP viability, ATP luminescence, 18 h; cells stimulated with TGF-beta, 500 pg/mL. Potency, µM (top dose mostly 46.1 µM), hits mostly inhibitors. 1,600 tested, 27% active; also: nearly all actives have a fitted effect of over 70% in size
TGFb CCL64 inh: TGF-b inhibition, CCL64 orthogonal assay; shares compounds with TGFb SMAD3 inh; CCL64 CAGA-GFP reporter, TGF-b stimulated, GFP fluorescence, 18 h; Potency, µM (highest dose often 46.1 µM), actives largely listed as inhibitors; 1,600 tested, 41% active; AID 720536; also: nearly all actives have a fitted effect of over 65% in size
COP TGFb inh: blocks TGF-b signaling in HepG2 COP reporter. 1,600 tested, 3% active. AID 720537. shares compounds with TGFb SMAD3 inh. Potency, µM (doses to about 46.1 µM), hits mostly inhibitors. HepG2 COP-GFP TGF-b reporter, GFP fluorescence, 18 h; cells stimulated by added recombinant TGF-beta; also: nearly all actives have a fitted effect of over 70% in size
A number is an active result; – = inactive; ? = inconclusive; · = no result shown; ! = repeats disagree. This is a sample that favours compounds with a hit; in the whole collection about 2.8% have one here. Unless noted, calls follow the shape of the dose curve; as a rule, active = well fitted curve in the direction sought with a large enough effect; inconclusive = small, poorly fitted or top-dose-only effect, or another doubt; inactive = no such curve, though single readings can be large; an effect the other way counts as inactive or inconclusive.

SMILES	Six1-Eya2 blk	TGFb SMAD3 inh	CtBP-E1A blk	HepG2 tox-1	ATXN viability	ATXN2 expr inh	TGFb CAGA inh	HepG2 tox-2	TGFb CCL64 inh	COP TGFb inh
Fc1ccc(CSc2nc3ncc(Br)cc3[nH]2)cc1	–	–	–	–	–	–	·	·	·	·
COc1ccccc1C1CN(Cc2cnn(C)c2)Cc2ccccc2O1 (stereo not drawn)	·	·	·	·	–	·	·	·	·	·
COc1ccccc1Cc1c(-c2ccco2)nc2ccc(C)cn12	–	10µM	?	–	?	–	16µM	?	?	–
O=C1NC(c2cccc3ccccc23)Nc2ccccc21 (stereo not drawn)	–	3.5µM	–	–	?	–	2.6µM	?	6.5µM	–
Cc1cccc(C2(c3cccc(C)c3)CC2C(=O)Nc2ccc([N+](=O)[O-])cc2O)c1 (stereo not drawn)	–	7.9µM	–	11µM	18µM	?	6.5µM	12µM	7.3µM	–
Cc1ccnc(Nc2nc(-c3ccc(O)cc3)cs2)c1	–	–	–	–	–	–	·	·	·	·
COc1cccc(NC(=O)c2ccc3nc(Cc4ccccc4)oc3c2)c1	·	?	·	–	?	?	·	·	·	·
O=C(CSc1ccc(-c2cccnc2)nn1)c1ccc([N+](=O)[O-])cc1	–	–	–	–	–	–	·	·	·	·
NC(=O)NC(CC(=O)NCCc1ccccn1)c1ccccc1Cl (stereo not drawn)	–	–	–	–	–	–	·	·	·	·
O=C(O)c1ccc(Nc2ncc3c(n2)-c2ccc(Cl)cc2C(c2c(F)cccc2F)=NC3)cc1	·	·	·	·	·	–	·	·	·	·
CC(=O)Nc1ccc(C(=O)CSc2ncn(-c3ccccc3)n2)cc1	–	2.8µM	–	–	–	–	?	–	–	–
CCOC(=O)C#CC(CCc1ccccc1)OS(N)(=O)=O (stereo not drawn)	–	0.71µM	–	–	–	–	–	–	?	–
COCCN1CCN(C(=O)c2cnn(-c3nccc(-c4cc5ccccc5o4)n3)c2C2CC2)CC1	·	·	·	·	–	·	·	·	·	·
CC(C)c1ccc(CN2CCN(C(=O)CSc3nnnn3C3CC3)CC2)cc1	–	?	–	–	–	–	–	–	–	–
CCOc1ccc(S(=O)(=O)N2CCN(C(=S)NCc3ccco3)CC2)cc1	–	8.91µM	–	–	–	–	?	–	?	–
O=C(NCCc1ccccn1)C1CC12CCN(C(=O)c1cccc(C(F)(F)F)c1)CC2 (stereo not drawn)	·	·	·	·	–	·	·	·	·	·
Cc1ccc(N2CC(NC(=O)c3ccc(S(=O)(=O)N(C)C)cc3)CC2=O)cc1C (stereo not drawn)	·	–	·	–	·	·	·	·	·	·
O=C(CSc1cccc[n+]1[O-])Nc1ccccc1Oc1ccccc1	–	?	–	–	–	–	–	–	–	–
CCN1CCCC1CNC(=O)c1cnn(-c2nccc(-c3ccco3)n2)c1C1CC1 (stereo not drawn)	·	·	·	·	–	·	·	·	·	·
Cc1ccc(S(=O)(=O)/N=C2\C=C(Nc3ccc(O)cc3)C(=O)c3ccccc32)cc1	-78	1.3µM	-69	3.2µM	4µM	6.3µM	1.3µM	2.3µM	5.2µM	?
CCCCC[C@H]1CN(CCc2ccccc2)C(=O)[C@@H]1CC(=O)NCc1ccc(OC)cc1	–	10µM	–	7.1µM!	–	–	?	–	?	–
CCc1cc2c(cc3c(=O)n(CC(=O)N4CCN(c5cccc(C)c5C)CC4)nc(CC)n32)s1	·	–	·	–	·	·	·	·	·	·
CC(=O)N1CCc2c(sc(NC(=O)c3ccc([N+](=O)[O-])o3)c2C#N)C1	–	5.6µM	–	–	?	–	4.1µM	3.3µM	10µM	?
COc1ccc(C[C@@H]2CN3C(=NC[C@@H]3Cc3ccc(O)cc3)N2C[C@H](C)NC(=O)CCC2CCCCC2)cc1	–	13µM	–	–	?	–	–	?	?	–
O=C1CC(CC(=O)N2CC3CCCC2C3)(c2cccc(F)c2)C(=O)N1Cc1cccnc1 (stereo not drawn)	·	·	·	·	–	·	·	·	·	·
SMILES	Six1-Eya2 blk	TGFb SMAD3 inh	CtBP-E1A blk	HepG2 tox-1	ATXN viability	ATXN2 expr inh	TGFb CAGA inh	HepG2 tox-2	TGFb CCL64 inh	COP TGFb inh
COc1ccc(-c2c(C(F)(F)F)[nH]n3c(=O)cc(-c4ccccc4)nc23)cc1	–	?	–	–	·	–	16µM	16µM	8.2µM	–
COc1ccc(-c2nnn(CC(=O)N3CCN(c4ccccc4OC)CC3)n2)cc1	–	3.5µM	–	–	–	–	–	–	?	–
CC(NC(=O)c1cc(F)ccc1F)c1nnc2n1CCN(Cc1ccco1)CC2 (stereo not drawn)	·	·	·	·	–	·	·	·	·	·
CC1(C)CC(=O)C=C(NC2=CC3OC(c4ccccc4)OCC3OC2=O)C1 (stereo not drawn)	–	8.9µM	–	–	?	–	23µM	16µM	6.5µM	–
O=C(C(=Cc1ccc(F)cc1)C(=O)c1ccccc1)c1ccccc1	–	8.9µM	–	–	–	–	3.7µM	?	13µM	–
CCc1cccc(NC(=O)CSc2ncc3c(n2)-c2ccc(Cl)cc2N(Cc2ccccc2)S3(=O)=O)c1	·	–	·	–	–	–	·	·	·	·
O=C(NCC(c1ccco1)N1CCc2ccccc21)C(=O)Nc1ccc(F)cc1F (stereo not drawn)	–	?	–	–	?	–	13µM	–	11.6µM	–
Cc1ccc(-c2cc3ncc(C(=O)c4cc(Cl)c(C)cc4O)cn3n2)cc1	·	–	·	–	–	–	·	·	·	·
Cc1ccc(-c2c(C(=O)NCc3ccc(F)cc3)oc(=O)c3ccccc23)cc1	–	?	–	–	–	–	?	–	–	–
CC(=O)Nc1ccc(NC(=O)CSc2ccc(-c3ccc4c(c3)OCO4)nn2)cc1	–	–	–	–	–	–	·	·	·	·
O=C(NC1CCCCC1)C(c1cccnc1)N(C(=O)CCl)c1cccc(Cl)c1 (stereo not drawn)	–	10µM	–	22µM	11µM	20µM	5.8µM	9.2µM	4.6µM	?
O=C(NCc1ccc2c(c1)OCO2)c1nc(S(=O)(=O)Cc2ccccc2)ncc1Cl	–	10µM	–	–	?	?	2.3µM	3.7µM	2.6µM	23µM
COc1ccc(C)cc1NC(=O)c1nnn(-c2c(C)cccc2C)c1C	·	–	·	–	–	–	·	·	·	·

Assay outcomes: PubChem, National Center for Advancing Translational Sciences (NCATS)
